Measured values: PubChem BioAssay (EPA / NIEHS)
Inconclusive results are not listed. Active and inactive are the calls of the source. The calls were made as follows: active = hit-call score of the fitted dose curve at least 0.9, where 1 is the maximum; inconclusive = response in the unintended direction; inactive = score below 0.9.

test system: not listed separately; test: TOX21_p53_BLA_p5_viability: Viability Assessment in the Tox21 HCT-116 p53 Agonism Beta-lactamase Assay, Phase 5 (AID 2283600)
Summary of the method: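 ATP luminescence (CellTiter-Glo, 30 min, RT) served as the viability read-out, with loss of signal indicating cytotoxicity. Compounds in DMSO were pinned at a 217-fold dilution onto 4000 cells/well and incubated 16 h, 37C.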

SMILES | outcome
Nc1cc(C(=O)O)c(O)c(S(=O)(=O)O)c1 | inactive
N[C@@H](C(=O)N[C@@H]1C(=O)N2C(C(=O)O)=C(Cl)CC[C@H]12)c1ccccc1 | inactive
O=C(Oc1ccccc1C(=O)O)c1ccccc1O | inactive
NC(CO)C(=O)NNCc1ccc(O)c(O)c1O (stereo not given) | inactive
Oc1ccc(C(O)CNCCCCCCNCC(O)c2ccc(O)c(O)c2)cc1O (stereo not given) | inactive
C=CCCCCCC | inactive
CC1(C)O[C@@H]2C[C@H]3[C@@H]4CCC5=CC(=O)CC[C@]5(C)[C@@]4(F)[C@@H](O)C[C@]3(C)[C@]2(C(=O)CCl)O1 | inactive
O=C1c2ccccc2C(=O)N1CO | inactive
COc1cc(C(=O)N2CCCCCCC2)cc(OC)c1OC | inactive
CCN1CCCC1CNC(=O)c1cc(S(N)(=O)=O)ccc1OC (stereo not given) | inactive
CN(C)CCC(O)(c1ccccc1)c1ccccc1Cl (stereo not given) | inactive
CC(C)C(=O)OCC(C)(C)C(O)C(C)C (stereo not given) | inactive
FC(F)(F)c1ccccc1-n1ccnc1 | inactive
CN1CCN(c2cc3c(cc2F)c(=O)c(C(=O)O)cn3-c2ccc(F)cc2)CC1 | inactive
CC1(C)S[C@@H]2[C@H](NC(=O)[C@@H](NC(=O)N3CCNC3=O)c3ccccc3)C(=O)N2[C@H]1C(=O)O | inactive
CCN(CCO)CCCC(C)Nc1ccnc2cc(Cl)ccc12 (stereo not given) | inactive
O=C(c1ccc(Cl)cc1)c1ccc(Cl)cc1 | inactive
CC(=O)Nc1ccc(OCC(O)CNC(C)C)cc1 (stereo not given) | inactive
CC(C)c1ccccc1C(C)C | inactive
C[C@@H](c1ncncc1F)[C@](O)(Cn1cncn1)c1ccc(F)cc1F | inactive
CC(C)(C)c1nnc(NS(=O)(=O)c2ccccc2)s1 | inactive
CC(C)(C)NSc1nc2ccccc2s1 | inactive
Nc1cccc2c(=O)[nH][nH]c(=O)c12 | inactive
Cc1ccccc1N1C(=O)c2cc(S(N)(=O)=O)c(Cl)cc2NC1C (stereo not given) | inactive
COCCOC(=O)CC#N | inactive

molecular target: Cellular tumor antigen p53 (Homo sapiens) (UniProt P04637); test: TOX21_p53_BLA_p4_ratio: Tox21 HCT-116 p53 Agonism Beta-lactamase Assay, Ratio, Phase 4 (AID 2283601)
Sequence (P04637 whole entry, looked up): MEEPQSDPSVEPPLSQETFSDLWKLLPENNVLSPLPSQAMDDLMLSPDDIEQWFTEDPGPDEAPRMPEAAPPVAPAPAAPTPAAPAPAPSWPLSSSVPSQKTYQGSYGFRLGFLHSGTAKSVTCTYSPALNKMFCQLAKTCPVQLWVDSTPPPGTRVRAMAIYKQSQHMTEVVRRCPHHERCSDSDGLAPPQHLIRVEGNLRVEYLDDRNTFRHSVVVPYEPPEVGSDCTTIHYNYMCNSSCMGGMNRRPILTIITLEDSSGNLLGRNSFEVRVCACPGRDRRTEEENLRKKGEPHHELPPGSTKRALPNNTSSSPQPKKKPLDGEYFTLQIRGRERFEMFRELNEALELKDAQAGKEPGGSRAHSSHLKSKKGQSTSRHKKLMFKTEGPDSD
Summary of the method: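 HCT-116 p53 beta-lactamase reporter cells (4000/well) preincubated 5 h, then compound (217-fold dilution of DMSO stock) for 16 h at 37C. CCF4-AM substrate added 2 h at room temperature; 460/530 nm emission ratio fitted upward versus DMSO.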

SMILES | outcome
Cc1cccc(C)c1NC(=O)NC1=CCCN1C | inactive
O=C(Oc1ccccc1C(=O)O)c1ccccc1O | inactive
NC(CO)C(=O)NNCc1ccc(O)c(O)c1O (stereo not given) | inactive
CC1(C)O[C@@H]2C[C@H]3[C@@H]4CCC5=CC(=O)CC[C@]5(C)[C@@]4(F)[C@@H](O)C[C@]3(C)[C@]2(C(=O)CCl)O1 | inactive
O=C1c2ccccc2C(=O)N1CO | inactive
COc1cc(C(=O)N2CCCCCCC2)cc(OC)c1OC | inactive
CCN1CCCC1CNC(=O)c1cc(S(N)(=O)=O)ccc1OC (stereo not given) | inactive
CC(=O)OCC1=C(C(=O)O)N2C(=O)[C@@H](NC(=O)Cc3ccccc3)[C@H]2SC1 | inactive
CN1CCN(c2cc3c(cc2F)c(=O)c(C(=O)O)cn3-c2ccc(F)cc2)CC1 | inactive
CC1(C)S[C@@H]2[C@H](NC(=O)[C@@H](NC(=O)N3CCNC3=O)c3ccccc3)C(=O)N2[C@H]1C(=O)O | inactive
CCN(CCO)CCCC(C)Nc1ccnc2cc(Cl)ccc12 (stereo not given) | inactive
COCc1ccc(COC)cc1 | inactive
CC(=O)Nc1ccc(OCC(O)CNC(C)C)cc1 (stereo not given) | inactive
CC(C)c1ccccc1C(C)C | inactive
CCN(CC)CC(=O)Nc1c(C)cccc1C | inactive
CC(C)(C)NSc1nc2ccccc2s1 | inactive
Nc1cccc2c(=O)[nH][nH]c(=O)c12 | inactive
Cc1ccccc1N1C(=O)c2cc(S(N)(=O)=O)c(Cl)cc2NC1C (stereo not given) | inactive
CC(=O)OCC(=O)[C@@]1(O)[C@H](C)C[C@H]2[C@@H]3C[C@H](F)C4=CC(=O)C=C[C@]4(C)[C@H]3[C@@H](O)C[C@@]21C | inactive
COCCOC(=O)CC#N | inactive
